Results: PubChem BioAssay AID1159580 (chemical genetic matrix, 2015)
Values joined by “and” are separate entries in the source; they are usually repeats but may differ in a detail not shown here. Equal values may be shown once. Among all 5,500 compounds or so, about 2,000 (36%) were called active. Another 18% or so got no clear call; they are omitted. No stated cut-off is given here; in the data, active means normalized growth mostly below about 0.91 (no sharp cut-off); inconclusive means no clear call, values can overlap the other calls; inactive means mostly above about 0.92. The list shows a part of the results.

Test: chemical genetic growth profiling, strain panel (AID 1159580);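 further: tested at 20 µM; growth read once vehicle control cultures reached saturation at 30 °C; 1 = growth at the plate median or of vehicle wells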
Conditions: S. cerevisiae deletion strains, growth OD

Measured: normalized growth

COC(=O)Nc1nc2ccc(Sc3ccccc3)cc2[nH]1
inactive: locus YAL013W, strain DEP1, stronger effect = lower value 1 | locus YAL021C, strain ccr4, stronger effect = lower value 1.01 | locus YAL026C, strain drs2, stronger effect = lower value 1 | locus YAL030W, strain snc1, stronger effect = lower value 0.986 | locus YBL061C, strain skt5, stronger effect = lower value 0.986 | locus YBR009C, strain hhf1, stronger effect = lower value 0.993 | locus YBR021W, strain FUR4, stronger effect = lower value 1.02 | locus YBR023C, strain chs3, stronger effect = lower value 0.989 | locus YBR171W, strain sec66, stronger effect = lower value 0.987 | locus YBR229C, strain ROT2, stronger effect = lower value 0.997 | locus YBR279W, strain paf1, stronger effect = lower value 0.985 | locus YCL011C, strain gbp2, stronger effect = lower value 0.991 | locus YCL016C, strain dcc1, stronger effect = lower value 1 | locus YCL061C, strain MRC1, stronger effect = lower value 1.01 | locus YCL069W, strain vba3, stronger effect = lower value 0.99 | locus YCR088W, strain abp1, stronger effect = lower value 0.996 | locus YDL005C, strain med2, stronger effect = lower value 0.987 | locus YDL035C, strain GPR1, stronger effect = lower value 0.98 | locus YDL040C, strain nat1, stronger effect = lower value 1.01 | locus YDL074C, strain BRE1, stronger effect = lower value 0.994 | locus YDL101C, strain DUN1, stronger effect = lower value 1.02 | locus YDL134C, strain PPH21, stronger effect = lower value 1.01 | locus YDL185W, strain tfp1, stronger effect = lower value 0.986 | locus YDL192W, strain arf1, stronger effect = lower value 1 | locus YDR001C, strain nth1, stronger effect = lower value 0.996 | locus YDR069C, strain doa4, stronger effect = lower value 0.984 | locus YDR101C, strain arx1, stronger effect = lower value 0.99 | locus YDR137W, strain rgp1, stronger effect = lower value 0.965 | locus YDR150W, strain NUM1, stronger effect = lower value 0.975 | locus YDR159W, strain sac3, stronger effect = lower value 0.99 | locus YDR162C, strain NBP2, stronger effect = lower value 1 | locus YDR195W, strain ref2 1.04 | locus YDR297W, strain sur2, stronger effect = lower value 0.97 | locus YDR318W, strain mcm21, stronger effect = lower value 1.01 | locus YDR335W, strain msn5, stronger effect = lower value 1 | locus YDR388W, stronger effect = lower value 1 | locus YDR392W, strain spt3, stronger effect = lower value 0.993 | locus YDR502C, strain sam2, stronger effect = lower value 0.98 | locus YEL037C, strain rad23, stronger effect = lower value 1 | locus YEL061C, strain CIN8 (second series), stronger effect = lower value 0.999 | locus YEL061C, strain CIN8, stronger effect = lower value 0.995 | locus YER015W, strain faa2, stronger effect = lower value 0.988 | locus YER016W, strain bim1, stronger effect = lower value 0.985 | locus YER110C, stronger effect = lower value 0.995 | locus YER111C, strain swi4, stronger effect = lower value 0.992 | locus YER155C, strain BEM2 (second series), stronger effect = lower value 0.978 | locus YER155C, strain BEM2, stronger effect = lower value 1 | locus YER167W, strain BCK2, stronger effect = lower value 0.991 | locus YFR010W, strain ubp6, stronger effect = lower value 0.995 | locus YGL078C, strain dbp3, stronger effect = lower value 0.99 | locus YGL086W, strain mad1, stronger effect = lower value 0.955 | locus YGL167C, strain pmr1, stronger effect = lower value 0.98 | locus YGL173C, strain kem1, stronger effect = lower value 0.991 | locus YGL227W, strain vid30, stronger effect = lower value 0.993 | locus YGL240W, strain doc1, stronger effect = lower value 0.987 | locus YGL248W, strain PDE1, stronger effect = lower value 1 | locus YGL253W, strain hxk2, stronger effect = lower value 1 | locus YGR135W, strain pre9, stronger effect = lower value 0.99 | locus YGR229C, strain SMI1, stronger effect = lower value 0.941 | locus YGR252W, strain gcn5, stronger effect = lower value 0.895 | locus YHR013C, strain ard1, stronger effect = lower value 0.969 | locus YHR027C, strain rpn1, stronger effect = lower value 0.998 | locus YHR030C, strain SLT2, stronger effect = lower value 0.995 and 0.963 | locus YHR079C, strain IRE1 (second series), stronger effect = lower value 1.01 | locus YHR079C, strain IRE1, stronger effect = lower value 0.964 | locus YHR094C, strain hxt1, stronger effect = lower value 1 | locus YHR129C, strain ARP1, stronger effect = lower value 1.01 | locus YHR142W, strain chs7, stronger effect = lower value 0.989 | locus YHR200W, strain rpn10, stronger effect = lower value 0.984 | locus YIL066C, strain RNR3, stronger effect = lower value 0.997 | locus YIL073C, strain SPO22, stronger effect = lower value 0.998 | locus YIL125W, strain kgd1, stronger effect = lower value 0.99 | locus YIR030C, strain dcg1, stronger effect = lower value 1 | locus YJL092W, strain hpr5, stronger effect = lower value 1 | locus YJL095W, strain BCK1 (second series), stronger effect = lower value 0.985 | locus YJL095W, strain BCK1, stronger effect = lower value 1.03 and 0.949 | locus YJL115W, strain asf1, stronger effect = lower value 1.01 | locus YJL129C, strain trk1, stronger effect = lower value 0.976 | locus YJL134W, strain LCB3, stronger effect = lower value 1 | locus YJL154C, strain vps35, stronger effect = lower value 0.993 | locus YJL164C, strain tpk1, stronger effect = lower value 1 | locus YJL166W, strain qcr8, stronger effect = lower value 0.972 | locus YJL168C, strain set2, stronger effect = lower value 1 | locus YJL187C, strain SWE1 (second series), stronger effect = lower value 1.01 | locus YJR043C, strain POL32, stronger effect = lower value 0.988 | locus YJR066W, strain TOR1, stronger effect = lower value 0.872
active: locus YBR231C, strain swc5, stronger effect = lower value 0.753 | locus YCL029C, strain bik1, stronger effect = lower value 0.826 | locus YDR334W, strain swr1, stronger effect = lower value 0.788 | locus YEL003W, strain gim4, stronger effect = lower value 0.206 | locus YGR078C, strain PAC10, stronger effect = lower value 0.0823
